# Measurements reported in PubChem BioAssay.
# Active and inactive are the calls of the source. Unless noted, no rule for the calls is given here.
# Columns and labels:
# [1] = tested on: Wnt5a (protein binding on small-molecule microarray); assay: Wnt5a binders on small-molecule microarray, primary screen, biophysical, 635/667 nm fluorescence (AID 1142); details: 635 nm fluorescence, higher = more signal;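 also: fluorescence read at 667 nm with signal to noise per printed feature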
# [2] = cell viability in Huh7 cells, primary screen, cytotoxicity control for HCV replication inhibitor project, CellTiter-Glo luminescence, basal, 48 h (AID 1143); details: Huh7 HCV replicon, higher = more signal, called active from +8 up or from −8 down;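 also: Huh7 hepatoma cells carrying a hepatitis C replication reporter with no stimulus; test concentration not given here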
# [3] = P. aeruginosa biofilm formation inhibitors, primary screen, PAO1 strain, BacTiter-Glo luminescence, LB-PBS (AID 1144); details: 12 h, higher = more signal
# [4] = CREB reporter modulators without forskolin, primary screen, cell-based, PC12, CRE-LacZ reporter, unstimulated (AID 1145); details: no forskolin, luminescence, 4.5 h, higher = more signal, called active from +8 up or from −8 down
# [5] = CREB reporter modulators under forskolin, primary screen, cell-based, PC12, CRE-LacZ reporter, forskolin-stimulated (AID 1146); details: luminescence, 4.5 h, higher = more signal, called active from +8 up or from −8 down;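 also: PC12 cells with 6xCRE LacZ reporter stimulated by forskolin 10 µM; beta-galactosidase reporter signal reflecting CREB driven transcription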
# [6] = target: Streptavidin (Streptomyces avidinii) (UniProt P22629); assay: streptavidin binders on small-molecule microarray, primary screen, artefact control for SMM compound annotation, biophysical, 635/667 nm fluorescence (AID 1147); details: streptavidin binding, higher = more signal;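 also: signal reflects streptavidin binding to arrayed compounds as a control protein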
# [7] = small-molecule binders of probe aInhba, primary screen, biochemical, small-molecule microarray, 635/667 nm fluorescence (AID 1148); details: higher = more signal;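 also: score merges 667nm spot fluorescence with signal-to-noise for antibody binding to printed compounds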
# [8] = target: Torsin-1A (Homo sapiens) (UniProt O14656); assay: torsin A binders from cell lysate, primary screen, small-molecule microarray, wild-type, 635/667 nm (AID 1149); details: COS7 hTOR1A-WT lysate, 635 nm fluorescence, higher = more signal
# [9] = target: Torsin-1A (Homo sapiens) (UniProt O14656); assay: small-molecule binders of mutant TOR1A in lysate, primary screen, cell lysate, small-molecule microarray, COS7 lysate, 635/667 nm fluorescence (AID 1150); details: COS7 hTOR1A mutant lysate, 635 nm fluorescence, higher = more signal;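 also: score pools 667 nm emission and signal to noise measuring lysate protein binding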
# [10] = tested on: Sonic hedgehog protein (Shh); assay: small-molecule binders of Shh protein, primary screen, biochemical, small-molecule microarray, 635/667 nm fluorescence (AID 1151); details: small-molecule microarray binding, 635 nm fluorescence; higher = more signal;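 also: Shh protein binding to compounds spotted on small-molecule microarray slides; score combines spot fluorescence intensity with signal-to-noise across triplicate slides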
# [11] = E. coli DRC41 culture turbidity changes, primary screen, E. coli filamentation inducer project, strain DRC41, OD650, 48 h (AID 1152);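 also: E. coli MC1000 strain DRC41 lacking acrAB efflux pump and sulA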; details: E. coli DRC41 (acrAB sulA), higher = more signal, called active from +8 up or from −8 down
# [12] = small-molecule binders of probe aLefty1, primary screen, biochemical, small-molecule microarray, 635/667 nm fluorescence (AID 1153); details: higher = more signal;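 also: score merges spot fluorescence with signal-to-noise ratio from the scanned slide images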
# [13] = PSAC antagonists in infected red cells, primary screen, cell-based, P. falciparum Indochina, OD700, 1 h (AID 1154); details: P. falciparum Indochina infected RBC osmotic lysis, higher = more signal, called active from +8 up or from −8 down
# [14] = PSAC antagonists in infected red cells, primary screen, cell-based, P. falciparum Indochina, OD700, 2 h (AID 1155);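 also: lysis reports solute entry through the parasite surface anion channel PSAC; channel blockers reduce lysis of infected cells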; details: P. falciparum Indochina infected erythrocytes, osmotic lysis OD700; higher = more signal, called active from +8 up or from −8 down
# [15] = osmotic lysis modulators in infected erythrocytes, primary screen, PSAC antagonist project, cell-based, P. falciparum Indochina, OD700, 3 h (AID 1156); details: higher = more signal, called active from +8 up or from −8 down
# [16] = PSAC antagonists in infected red cells, primary screen, cell-based, P. falciparum Indochina, OD700, 18 h (AID 1157); details: P. falciparum Indochina infected erythrocytes, osmotic lysis OD700, 18 h; higher = more signal, called active from +8 up or from −8 down
# [17] = modulators of S6 phosphorylation in cells, primary screen, cell-based, A549, cytoblot, luminescence, serum-stimulated (AID 1158); details: A549 phospho-S6 cytoblot, 5 h, higher = more signal;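 also: serum-stimulated A549 lung adenocarcinoma cells; signal is phosphorylated S6 detected by cytoblot immunostaining with HRP secondary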
# [18] = target: NADPH oxidase 2 (Homo sapiens) (UniProt P04839); assay: NOX2-dependent H2O2 signal modulators, primary screen, NOX inhibitor project, cell-based, HEK293-NOX2, PMA-stimulated, Amplex Red fluorescence (AID 1159); details: 45 min, higher = more signal, called active from +8 up or from −8 down; also: test concentration not given here
# [19] = target: NADPH oxidase 4 (Homo sapiens) (UniProt Q9NPH5); assay: NOX4-dependent H2O2 signal modulators, primary screen, NOX inhibitor project, cell-based, HEK293-NOX4, tetracycline-induced, Amplex Red fluorescence (AID 1160); details: 45 min, higher = more signal, called active from +8 up or from −8 down
# [20] = target: NADPH oxidase 5 (Homo sapiens) (UniProt Q96PH1); assay: NOX5-dependent H2O2 signal modulators, primary screen, NOX inhibitor project, cell-based, HEK293-NOX5, Amplex Red fluorescence (AID 1161); details: HEK293-NOX5, ionomycin, 45 min, higher = more signal
# Chain of NADPH oxidase 5 (Homo sapiens) (Q96PH1 whole entry, looked up): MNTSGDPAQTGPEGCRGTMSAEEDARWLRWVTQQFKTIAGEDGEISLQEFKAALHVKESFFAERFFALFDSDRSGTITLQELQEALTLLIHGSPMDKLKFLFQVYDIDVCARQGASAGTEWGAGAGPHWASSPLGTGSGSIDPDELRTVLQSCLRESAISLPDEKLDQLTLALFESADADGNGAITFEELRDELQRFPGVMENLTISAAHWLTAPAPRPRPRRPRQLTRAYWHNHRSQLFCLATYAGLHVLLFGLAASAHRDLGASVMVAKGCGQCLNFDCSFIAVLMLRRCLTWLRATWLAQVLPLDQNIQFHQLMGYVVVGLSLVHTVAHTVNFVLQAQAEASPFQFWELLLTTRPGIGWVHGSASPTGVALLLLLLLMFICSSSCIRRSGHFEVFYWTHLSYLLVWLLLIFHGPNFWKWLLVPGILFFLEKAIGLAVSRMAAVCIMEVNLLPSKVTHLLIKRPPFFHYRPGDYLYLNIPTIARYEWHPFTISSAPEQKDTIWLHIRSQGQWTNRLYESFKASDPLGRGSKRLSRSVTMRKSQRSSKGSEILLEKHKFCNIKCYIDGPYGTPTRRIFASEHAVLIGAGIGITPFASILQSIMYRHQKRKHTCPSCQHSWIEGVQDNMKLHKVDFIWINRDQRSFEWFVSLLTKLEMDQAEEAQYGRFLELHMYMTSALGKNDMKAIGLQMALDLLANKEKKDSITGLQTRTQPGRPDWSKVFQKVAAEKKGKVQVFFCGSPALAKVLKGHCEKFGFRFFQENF
# Chain of NADPH oxidase 2 (Homo sapiens) (P04839 whole entry, looked up): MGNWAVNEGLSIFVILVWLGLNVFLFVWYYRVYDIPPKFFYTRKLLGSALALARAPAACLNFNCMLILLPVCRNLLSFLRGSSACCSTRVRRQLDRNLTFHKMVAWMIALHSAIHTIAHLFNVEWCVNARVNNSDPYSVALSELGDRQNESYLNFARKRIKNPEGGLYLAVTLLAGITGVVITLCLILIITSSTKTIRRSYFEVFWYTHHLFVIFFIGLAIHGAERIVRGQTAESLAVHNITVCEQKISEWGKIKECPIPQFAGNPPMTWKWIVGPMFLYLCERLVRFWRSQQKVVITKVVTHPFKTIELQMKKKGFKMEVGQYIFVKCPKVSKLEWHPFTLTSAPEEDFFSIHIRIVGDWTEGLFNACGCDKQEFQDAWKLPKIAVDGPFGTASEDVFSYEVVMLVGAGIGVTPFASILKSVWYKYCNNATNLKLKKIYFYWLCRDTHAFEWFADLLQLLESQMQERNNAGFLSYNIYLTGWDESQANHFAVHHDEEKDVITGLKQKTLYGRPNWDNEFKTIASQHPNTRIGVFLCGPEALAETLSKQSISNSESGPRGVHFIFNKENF
# Chain of Torsin-1A (Homo sapiens) (O14656 whole entry, looked up): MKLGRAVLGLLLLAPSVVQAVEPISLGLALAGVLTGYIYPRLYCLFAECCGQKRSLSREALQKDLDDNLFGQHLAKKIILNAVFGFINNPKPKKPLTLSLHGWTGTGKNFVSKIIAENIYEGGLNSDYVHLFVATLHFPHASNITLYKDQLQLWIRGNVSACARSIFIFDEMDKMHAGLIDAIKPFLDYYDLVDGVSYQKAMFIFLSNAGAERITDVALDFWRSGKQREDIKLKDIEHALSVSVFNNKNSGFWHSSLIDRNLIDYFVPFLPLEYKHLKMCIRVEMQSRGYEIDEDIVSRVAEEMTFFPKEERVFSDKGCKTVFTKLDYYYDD
# Chain of NADPH oxidase 4 (Homo sapiens) (Q9NPH5 whole entry, looked up): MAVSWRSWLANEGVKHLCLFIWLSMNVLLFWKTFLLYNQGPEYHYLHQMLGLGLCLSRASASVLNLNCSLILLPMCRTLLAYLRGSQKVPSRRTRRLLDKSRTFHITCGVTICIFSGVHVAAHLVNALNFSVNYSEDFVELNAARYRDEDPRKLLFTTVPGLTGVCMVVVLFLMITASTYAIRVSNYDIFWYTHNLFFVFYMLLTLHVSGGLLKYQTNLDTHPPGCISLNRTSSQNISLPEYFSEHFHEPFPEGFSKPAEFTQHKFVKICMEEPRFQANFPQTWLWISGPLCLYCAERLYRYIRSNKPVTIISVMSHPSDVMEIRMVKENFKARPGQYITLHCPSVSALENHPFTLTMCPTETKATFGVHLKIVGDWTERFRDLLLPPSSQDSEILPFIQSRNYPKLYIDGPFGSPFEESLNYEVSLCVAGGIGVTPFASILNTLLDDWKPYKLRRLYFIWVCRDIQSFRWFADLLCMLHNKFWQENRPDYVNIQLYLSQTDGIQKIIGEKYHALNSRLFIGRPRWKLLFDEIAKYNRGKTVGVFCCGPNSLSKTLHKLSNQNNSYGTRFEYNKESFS
# Chain of Streptavidin (Streptomyces avidinii) (P22629 whole entry, looked up): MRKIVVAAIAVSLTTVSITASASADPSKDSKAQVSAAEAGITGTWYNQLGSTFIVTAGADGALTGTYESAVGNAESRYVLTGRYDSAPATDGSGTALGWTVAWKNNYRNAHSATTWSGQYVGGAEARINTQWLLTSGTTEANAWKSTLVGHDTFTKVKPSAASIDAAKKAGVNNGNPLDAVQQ
Compound,composite z-score [1],z-score [2],z-score [3],z-score [4],z-score [5],composite z-score [6],composite z-score [7],composite z-score [8],composite z-score [9],composite z-score [10],z-score [11],composite z-score [12],z-score [13],z-score [14],z-score [15],z-score [16],z-score [17],z-score [18],z-score [19],z-score [20]
CCOC(=O)[C@H](CC(C)C)NC(=O)CCC1CC(OC(=O)NCc2ccc3c(c2)OCO3)CC2(CCCC(COC(=O)NCCc3ccccc3OC)O2)O1 (stereo not given in full),0.08,-0.556 (inactive),0.162 (inactive),-0.0755 (inactive),0.101 (inactive),0.512,-0.128,-0.0035,0.582,1.19,-1.08 (inactive),0.0437,-1.67 (inactive),-0.213 (inactive),-1.01 (inactive),-0.143 (inactive),-0.116,0.0807 (inactive),0.886 (inactive),1.24
COC(=O)[C@H](C)NC(=O)CCC1CC(OC(=O)NCCc2ccc(F)cc2)CC2(CCCC(COC(=O)NCCOc3ccccc3)O2)O1 (stereo not given in full),0.399,-0.471 (inactive),0.706 (inactive),-0.0755 (inactive),-0.501 (inactive),0.56,-0.0059,0.37,0.379,1.46,-0.651 (inactive),0.0169,-1.23 (inactive),-0.257 (inactive),0.189 (inactive),0.199 (inactive),0.0246,0.749 (inactive),0.622 (inactive),0.382
CO[C@H]1COC(=O)CCC[C@H](C)[C@@H](OC)COC(=O)CC=C[C@@H]1C,-0.0982,-0.0992 (inactive),0.132 (inactive),-0.394 (inactive),-0.24 (inactive),-0.256,-0.128,0.0956,0.861,1.34,0.0226 (inactive),-0.17,-1.29 (inactive),-1.22 (inactive),-0.315 (inactive),-2.45 (inactive),-0.279,-0.123 (inactive),-0.0115 (inactive),0.344
COC(=O)[C@H](C)NC(=O)CCC1CC(OC(=O)NCCc2ccc(F)cc2)CC2(CCCC(COC(=O)NCc3ccccc3)O2)O1 (stereo not given in full),0.101,-0.455 (inactive),-0.035 (inactive),0.199 (inactive),0.833 (inactive),0.848,-0.0209,0.257,0.477,1.25,-1.03 (inactive),0.0367,-0.622 (inactive),-0.694 (inactive),-0.384 (inactive),-0.268 (inactive),0.788,0.0624 (inactive),-0.0206 (inactive),0.519
C#CCCCON=C1C[C@@H](O)[C@@H](O)[C@@H]2[C@@H]3C(=O)N([C@@H](C)c4ccccc4)C(=O)[C@@H]3CC[C@@H]12,0.025,0.341 (inactive),-0.0365 (inactive),0.0676 (inactive),0.227 (inactive),0.214,-0.239,-0.281,-0.434,0.0938,0.0467 (inactive),0.0824,0.433 (inactive),0.186 (inactive),-0.195 (inactive),-0.139 (inactive),-0.507,0.362 (inactive),0.574 (inactive),-0.132
O=C1C[C@H](c2ccccc2)[C@H](c2ccc(Br)cc2)O1,0.0974,-1.52 (inactive),-1.42 (inactive),0.375 (inactive),-0.0385 (inactive),0.521,-0.128,-0.0753,-0.022,0.212,-1.16 (inactive),-0.464,-0.142 (inactive),-1.13 (inactive),-0.0291 (inactive),-1.6 (inactive),1.61,0.146 (inactive),-0.255 (inactive),-0.446
CCc1cc2c(nc1CC)CCN(CCC(C)=NO[C@@H]1O[C@H](COC(C)=O)[C@@H](OC(C)=O)[C@H](OC(C)=O)[C@H]1OC(C)=O)C2,0.503,-1.9 (inactive),-1.19 (inactive),4.05 (inactive),-0.26 (inactive),0.963,-0.089,0.439,0.495,1.88,-1.13 (inactive),-0.0929,-0.451 (inactive),-1.01 (inactive),1.42 (inactive),-1.67 (inactive),1.83,0.0419 (inactive),0.47 (inactive),1.03
O=C1C2=CC[C@H]3C(=O)N(C[C@@H]4CCCO4)C(=O)[C@H]3[C@H]2[C@H](O)[C@@H]2O[C@H]12,0.487,-4.97 (inactive),0.846 (inactive),0.0664 (inactive),21.2 (active),0.19,-0.12,0.863,0.511,-0.331,0.194 (inactive),-0.0969,-0.303 (inactive),0.59 (inactive),-0.2 (inactive),0.108 (inactive),0.177,-1.35 (inactive),-0.219 (inactive),0.271
O=C1[C@H]2[C@H]3[C@H](O)[C@H](O)CC(=NO[C@@H]4O[C@H](CO)[C@@H](O)[C@H](O)[C@H]4O)[C@@H]3CC[C@H]2C(=O)N1c1cccc(Oc2ccccc2)c1,0.0469,0.353 (inactive),-0.774 (inactive),0.967 (inactive),0.314 (inactive),0.532,-0.0504,0.787,0.0995,0.828,-0.192 (inactive),-0.0967,-0.612 (inactive),-0.0313 (inactive),0.271 (inactive),0.0606 (inactive),-0.263,0.614 (inactive),1.02 (inactive),0.544
COC(=O)[C@H](C)NC(=O)CCC1CC(OC(=O)NCc2cccc3ccccc23)CC2(CCCC(COC(=O)NCc3cccc(C(F)(F)F)c3)O2)O1 (stereo not given in full),0.166,-1.33 (inactive),-1.07 (inactive),-0.0755 (inactive),-0.213 (inactive),0.925,0.444,0.241,0.225,1.04,-0.356 (inactive),0.0794,1.35 (inactive),-0.871 (inactive),0.339 (inactive),-1.23 (inactive),1.1,0.352 (inactive),-0.179 (inactive),0.0278
CON=C(C)CCN1CCCc2nc(C)c(C)cc21,0.377,0.258 (inactive),0.128 (inactive),0.345 (inactive),-0.0543 (inactive),0.286,-0.0645,-0.209,0.23,1.07,-2.33 (inactive),-0.0601,1.03 (inactive),0.498 (inactive),0.619 (inactive),0.49 (inactive),-0.621,-1.52 (inactive),-1.06 (inactive),-0.493
CCOC(=O)NN=C1C[C@@H](O)[C@@H](O)[C@@H]2[C@@H]3C(=O)N(C[C@@H]4CCCO4)C(=O)[C@@H]3CC[C@H]12,0.0534,0.587 (inactive),-0.973 (inactive),-0.926 (inactive),-0.0875 (inactive),-0.319,-0.004,0.715,0.577,0.225,0.138 (inactive),-0.147,-0.133 (inactive),-0.121 (inactive),-0.497 (inactive),-0.235 (inactive),0.0411,0.192 (inactive),0.433 (inactive),-0.468
CCOC(=O)NN=C1C[C@@H](O)[C@@H](O)[C@@H]2[C@@H]3C(=O)N(c4ccc(F)cc4F)C(=O)[C@@H]3CC[C@H]12,0.199,-4.03 (inactive),-1.05 (inactive),-0.296 (inactive),0.409 (inactive),-0.0442,-0.0962,0.49,0.381,0.404,-0.57 (inactive),-0.0106,1.03 (inactive),-1.41 (inactive),0.465 (inactive),-1.75 (inactive),0.245,-4.88 (inactive),-1.81 (inactive),-0.472
CC(C)CON=C1[C@H]2CCn3c(=O)n(C)c(=O)n3[C@H]2[C@H](O)[C@@H]2O[C@H]12,0.0208,0.736 (inactive),-0.279 (inactive),0.252 (inactive),-0.28 (inactive),0.212,-0.0405,0.558,-0.0543,0.637,-0.0031 (inactive),-0.0559,-0.399 (inactive),-0.165 (inactive),-0.607 (inactive),-0.162 (inactive),-0.445,-0.5 (inactive),0.0343 (inactive),-0.0469
